Hsp90 inh = displaces geldanamycin probe from tumor Hsp90. P07900. NCI-N417 lysate Hsp90, Cy3B-geldanamycin FP displacement. inhibition, % at 30 µM. actives 0.35% (n = 64,000). AID 429;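 active = inhibition above 50%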;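 also: 0% = tracer plus lysate wells and 100% = tracer alone without lysate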
Cdc25B block = human M-phase inducer phosphatase 2 inhibition; recombinant Cdc25B, OMFP fluorescence Ex485/Em525; actives 0.1% (n = 65,000); inhibition, %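 (compounds tested at 10 µM final in the well)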; in the data active = inhibition above about 50%
PLAP activator = human PLAP activation; P05187; purified PLAP enzyme, luminescent substrate read-out; hits give high values; activation fold at 20 µM; actives 1.2% (n = 96,000); AID 696; in the data active = activation fold above about 2
Target sequence (P05187 whole entry, looked up): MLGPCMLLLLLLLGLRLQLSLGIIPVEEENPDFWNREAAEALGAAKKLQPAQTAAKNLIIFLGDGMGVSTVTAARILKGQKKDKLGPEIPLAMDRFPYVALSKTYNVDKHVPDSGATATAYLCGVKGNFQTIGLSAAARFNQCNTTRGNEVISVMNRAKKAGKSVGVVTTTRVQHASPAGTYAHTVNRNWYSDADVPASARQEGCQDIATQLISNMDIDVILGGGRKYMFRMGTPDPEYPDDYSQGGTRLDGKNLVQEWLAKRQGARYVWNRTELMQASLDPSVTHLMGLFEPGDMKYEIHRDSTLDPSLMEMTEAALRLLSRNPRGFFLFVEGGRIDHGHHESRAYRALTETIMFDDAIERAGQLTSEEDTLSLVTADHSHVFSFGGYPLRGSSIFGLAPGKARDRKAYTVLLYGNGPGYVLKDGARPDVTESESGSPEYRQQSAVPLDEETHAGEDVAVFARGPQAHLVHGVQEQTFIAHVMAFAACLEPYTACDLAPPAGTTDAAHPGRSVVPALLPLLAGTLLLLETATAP
HePTP inhibitor = inhibitors of human HePTP phosphatase; P35236; recombinant HePTP phosphatase activity, OD absorbance; inhibition, % at 20 µM; actives 0.64% (n = 110,000); AID 521; in the data active = inhibition above about 50%;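 also: plate controls were vehicle for no effect and reference inhibitor for full effect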
MKP-1 inh = human dual specificity phosphatase 1 inhibition. P28562. recombinant MKP-1, OMFP hydrolysis fluorescence. inhibition, %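 (compounds tested at a single concentration somewhere between 10 and 100 µM)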. actives 0.15% (n = 65,000);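 active = inhibition above about 50%, limit read from the data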;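 also: 0% = DMSO max control wells and 100% = wells with enzyme stopped by NaOH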
TNAP act DEA = activates human TNAP at intermediate phosphate acceptor concentration; purified TNAP, CDP-star luminescence, 100 mM DEA, 30 min; hits give high values; scale: 0 levamisole-inhibited, 1 vehicle-only enzyme; activation factor at 20 µM; 64,000 tested, under 10 active; AID 813;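 active = activation factor of at least 2 at 20 µM, relative to controls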
An asterisk follows results filed as active; · = no result shown. In the library only some 1.5% were active in any assay of this set; here they are far more common.

SMILES | Hsp90 inh | Cdc25B block | PLAP activator | HePTP inhibitor | MKP-1 inh | TNAP act DEA
CC(=O)Nc1nc2n(n1)C(c1ccc(F)cc1)C=C(c1ccccc1)N2 (centres undefined) | -3 | 8 | 1.1 | -5 | 0 | 0.9
COc1ccc(/C(C)=N/NC(=O)c2ccc(N(C)C)cc2)cc1 | · | · | 1 | · | · | ·
CCN(C(=O)CSc1nc2ccccc2n1CCc1ccccc1)C1CCS(=O)(=O)C1 (centres undefined) | · | · | 2.4* | · | · | ·
COc1cc(/C=C2\C(=O)N(c3ccc(S(N)(=O)=O)cc3)N=C2C)ccc1O | · | · | · | -4 | · | ·
O=C(N(c1cccc2ccccc12)C1C=CS(=O)(=O)C1)C(F)(F)F (centres undefined) | · | · | · | 3 | · | ·
Nc1n[nH]c(N)c1N=Nc1ccc(F)cc1 | · | · | · | 4 | · | ·
CCOC(=O)c1ccc(NC(=O)c2ccc(Cl)cc2Cl)cc1 | · | · | · | 1 | · | ·
COc1ccc(-c2csc(NC(=O)c3nc(-c4ccccc4)oc3C)n2)cc1 | · | · | 1 | · | · | ·
O=C(O)CN1C(=O)/C(=N/N2C(=O)CSC2=S)c2ccccc21 | · | · | · | 63* | · | ·
c1ccc(-c2nnc(SCc3nc4ccccc4[nH]3)n2Cc2ccco2)nc1 | · | -10 | 2.6* | 7 | 12 | 1
COc1ccc(OCCSc2ncnc3nc[nH]c23)cc1 | 1 | -8 | 2* | -8 | -3 | 1.1
Cc1ccccc1S(=O)(=O)NNC(=O)C(=O)NNc1ccccn1 | · | · | 2.4* | · | · | ·
CCOc1ccc(NS(=O)(=O)c2ccc(NS(=O)(=O)c3ccccc3)cc2)cc1 | · | · | 1.1 | · | · | ·
Cc1ccc(C=C2C(=O)NC(=S)N(c3ccccc3Cl)C2=O)o1 | · | · | · | 65* | · | ·
COc1ccc(C2C=C(c3ccc(Br)cc3)Nc3nc(N4C(=O)CCC4=O)nn32)cc1 (centres undefined) | -2 | -1 | 1.9 | -15 | 28 | 1
O=C1C(=C/C=C/c2ccccc2)C(=O)c2ccccc21 | · | · | · | 13 | · | ·
Nc1nc2ccccc2n1/N=C/c1ccccc1 | · | · | · | -6 | · | ·
COc1ccc(N2C(=O)CSC23C(=O)N2CCCc4cccc3c42)cc1 (centres undefined) | 67* | -8 | 1.4 | 11 | -18 | 1
COc1ccccc1N1CCN(/N=C\c2ccccc2OCC(=O)O)CC1 | · | · | · | -4 | · | ·
CC(C)OC(=O)CSc1nc2ccccc2s1 | 93* | -2 | 1 | 2 | -14 | 0.9
Cc1cc(C)nc(SCC(=O)Nc2ccc(S(=O)(=O)N3CCCCC3)cc2)n1 | · | · | 2.1* | · | · | ·
Cc1ccc2c(c1)c(N=Nc1nnc3c(n1)[nH]c1ccccc13)c(O)n2C | · | · | · | 87* | · | ·
Cn1ccnc1C(O)c1cc(C(C)(C)C)c(O)c(C(C)(C)C)c1 (centres undefined) | -4 | -5 | 2.2* | -3 | 12 | 1.1
O=C(NCCCN1CCN(c2ccccc2)CC1)Nc1ccccc1C(F)(F)F | -3 | -13 | 1.7 | 6 | 10 | 0.9
C=CCOc1ccc2c(C)cc(=O)oc2c1C | · | · | · | 4 | · | ·
SMILES | Hsp90 inh | Cdc25B block | PLAP activator | HePTP inhibitor | MKP-1 inh | TNAP act DEA
COC(=O)c1c(C(=O)OC)c2ccncn2c1Cl | -6 | -3 | 2.4* | 6 | 10 | 1
CCOC(=O)NC1(NCC(C)C)Oc2ccccc2O1 | · | · | 1.1 | · | · | ·
CCc1nnc(NC(=O)CSc2nnc(CCc3nc4ccccc4[nH]3)n2C)s1 | -11 | 3 | 1.2 | 12 | -8 | 1
Nc1cc(N)c(OCC(F)(F)F)cc1OCC(F)(F)F | 89* | 11 | 1.2 | 4 | -6 | 0.9
COc1ccc(-c2nc3sc4c(c3c(=O)[nH]2)CCCC4)cc1C | · | · | · | -19 | · | ·
Cc1ccc(-c2cc(C(=O)O)c3cc(Br)ccc3n2)o1 | · | · | · | 104* | · | ·
CCn1c(SCC(=O)Nc2oc(-c3ccccc3)c(-c3ccccc3)c2C#N)nnc1-c1cc(OC)cc(OC)c1 | · | · | 2.2* | · | · | ·
NC1=NC2(CCC(c3ccccc3)CC2)n2c(nc3ccccc32)N1 (centres undefined) | 0 | 3 | 2.8* | 0 | 30 | 1.9
CCOC(=O)c1c(C)nc(C)c(C(=O)OCC)c1-c1cccc(NC(=O)c2ccc(F)cc2)c1 | · | · | · | -3 | · | ·
CCOc1cc(CNCc2ccccn2)ccc1OCC(=O)NC1CCCCC1 | · | · | 2* | · | · | ·
O=C(CN(Cc1ccco1)C(=O)CNS(=O)(=O)c1ccc(F)cc1)NCc1ccc(F)cc1 | -4 | -6 | 1.1 | 6 | 9 | 6.1*
Cc1ccc(/C=C2\C(=O)NC(=S)N(c3ccc(Br)cc3C)C2=O)o1 | · | · | · | 87* | · | ·
COc1ccc(-n2c(C)n[nH]c2=O)cc1OC | · | · | 0.8 | · | · | ·
Cc1ccc(NC(=O)CSc2nc3ccccc3c(=O)n2CCCC(=O)N2CCCC2)cc1 | -2 | -16 | 1 | 6 | 29 | 1
Cc1ccc(-c2nc(N/N=C/c3ccccc3O)c3ccccc3n2)cc1 | · | · | · | -4 | · | ·
CCOc1cc(/C=c2/sc3nc4ccccc4n3c2=O)cc(I)c1OCC | · | · | · | -3 | · | ·
COc1ccc(CC(=O)Nc2oc(-c3ccccc3)c(-c3ccccc3)c2C#N)cc1 | · | · | · | -5 | · | ·
O=C(c1ccc(N2CCN(C(=O)c3ccccc3F)CC2)cc1)c1cccc(F)c1 | · | · | · | 3 | · | ·
Cc1ccccc1NC1(c2ccccc2Cl)C(=O)c2ccccc2C1=O | · | · | · | 0 | · | ·
Cc1ccc(S(=O)(=O)/N=C2/C=C(Cl)C(=O)c3ccccc32)cc1 | · | · | · | 7 | · | ·
Cc1ccc(N=C2NC(=O)/C(=C/c3ccccc3F)S2)cc1 | · | · | · | 92* | · | ·
CCCS(=O)(=O)c1c(S(=O)(=O)CCC)c2cc(-c3ccncc3)ccn2c1C(=O)OC | · | · | · | 4 | · | ·
O=C(O)c1ccc2c(c1)C(=O)N(c1ccc(-c3nc4cc(N5C(=O)c6ccc(C(=O)O)cc6C5=O)ccc4[nH]3)cc1)C2=O | · | · | · | 101* | · | ·
Cc1nc2ncnn2c(N2CCCC(C(=O)Nc3ccc4c(c3)CCC4)C2)c1C (centres undefined) | · | -13 | 2.1* | -2 | 15 | 0.9
COc1cccc2c1C(=O)c1c(O)c3c(c(O)c1C2=O)C[C@@](O)(C(C)=O)C[C@@H]3O[C@H]1C[C@H](N)[C@H](O)[C@H](C)O1 | 80* | -1 | · | 9 | 6 | 0.7
Cc1cc(C)cc(OCC(=O)N2CCN(c3ccc([N+](=O)[O-])cc3)CC2)c1 | · | · | · | -2 | · | ·
Cc1onc(-c2ccccc2Cl)c1C(=O)Nc1sc(C)c(C)c1C#N | · | · | · | 1 | · | ·
COc1cccc(/C=N/Nc2nc(Nc3ccccc3)nc(-n3nc(C)cc3C)n2)c1O | · | · | 2.3* | · | · | ·
Oc1cc(O)c2c(c1)O[C@H](c1ccc(O)c(O)c1)[C@@H](O)C2 | 70* | · | · | · | · | ·
CC(C)(C)c1ccc(C(=O)N/N=C/C2CC=CCC2)cc1 (centres undefined) | · | · | · | 9 | · | ·

Screening results: PubChem BioAssay, several laboratories
